# Data: PubChem BioAssay AID434985 (The Scripps Research Institute Molecular Screening Center, 2010)
# This is one part of the list. Unmarked numbers belong to inactive results.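 The calls were made as follows: active = mean percent activation over triplicates above a cutoff set from solvent-only control plates; inactive = the rest.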
# Target: Oxytocin receptor (Homo sapiens) (UniProt P30559)
# Assay: human OXTR potentiators, confirmation, fluorescence, CHO-OTR cells, triplicate (AID 434985);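 also: compounds tested in the presence of an EC15 dose of oxytocin; 0% = EC15 oxytocin with DMSO and 100% = EC100 oxytocin with DMSO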
# Details: Fluo-8 calcium fluorescence, potentiation, at 3 µM, stronger effect = higher value, scaled from low-dose to maximal oxytocin
# Oxytocin receptor (Homo sapiens), sequence (P30559 whole entry, looked up): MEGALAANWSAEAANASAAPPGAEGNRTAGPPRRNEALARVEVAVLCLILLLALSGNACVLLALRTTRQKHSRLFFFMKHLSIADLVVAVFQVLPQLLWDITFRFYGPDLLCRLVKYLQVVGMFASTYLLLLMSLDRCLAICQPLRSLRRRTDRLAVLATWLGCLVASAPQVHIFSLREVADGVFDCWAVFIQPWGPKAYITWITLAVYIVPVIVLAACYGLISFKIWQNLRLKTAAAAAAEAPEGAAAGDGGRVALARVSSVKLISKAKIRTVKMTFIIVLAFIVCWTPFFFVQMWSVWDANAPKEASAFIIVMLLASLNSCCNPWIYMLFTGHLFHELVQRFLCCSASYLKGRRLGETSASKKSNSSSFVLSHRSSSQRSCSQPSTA
row,SMILES,activation
1,CCCCn1c(N)c(N2CCOCC2)c(=O)n(CC(=O)NCCc2ccccc2)c1=O,-3.12%
2,Cc1cc(C)cc(NC(=O)CSc2ccccc2)c1,-0.71%
3,Cc1ccc(OCC(O)CN2CCN(CC(O)COc3ccc(C)cc3Cl)CC2)c(Cl)c1 (configuration not stated),-3.49%
4,COCCn1c(CN(Cc2ccccc2)Cc2ccccc2)nc2c1c(=O)n(C)c(=O)n2C,-1.46%
5,CCCCNc1c(-c2ccc(OC)c(Sc3ccc(OC)cc3)c2)nc2ccc(Cl)cn12,-4.15%
6,COc1cc2c(cc1OC)C(c1ccc(C)o1)CC(=O)N2 (configuration not stated),-4.74%
7,CNc1nnc(-c2ccco2)s1,-4.03%
